Among the data in the emibetuzumab library of Makowski et al. (2022) are antigen binding call values, retold here.

Some of the results follow. The true hit rate is not given.

The chains are these.
B1: VH:VL chains; a variant is named by its letters at X, in order (parent)
chain 1: QVQLVQSGAEVKKPGASVKVSCKASGYTFTDYXMHWVRQAPGQGLEWMGXVNPNXXXTTYNQKFEGRVTMTTDTSTSTAYMELRSLRSDDTAVYYCARXNXLDXWGQGTTVTVSS
chain 2: DIQMTQSPSSLSASVGDRVTITCSVSSSVSSIYLHWYQQKPGKAPKLLIYSTSNLASGVPSRFSGSGSGTDFTLTISSLQPEDFATYYCQVYSGYPLTFGGGTKVEIK

In this test the parent is B1. Put plainly: yeast display scFab, FACS + sequencing. The following applies: with MET. A digest of the protocol:
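A yeast surface library of scFab variants carrying heavy-chain CDR mutations went through two magnetic enrichment rounds on Protein A beads coated with HGFR-Fc, then FACS. For sorting, cells were labelled for 3 h at room temperature with 1 nM HGFR-Fc and anti-Myc in PBSB containing 1% milk, and the top 50% of antigen-positive cells were gated. Input and round-3 sorted populations were deep sequenced in two replicates. A sequence was called an antigen binder if it appeared in both antigen-positive samples and a non-binder if it appeared only in the input.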
With DAGRGDGF, the antigen binding call is “no binding”.
On to YKRRDFGV, for which the antigen binding call is given as “no binding”.
Then YRRRGAGV, with “binds”.
To YATGGYAV belongs “no binding”; to YRRRGFGV, “binds”.
To DAAGAAGV belongs “no binding”; to DARRGAGV, “binds”.
For the variant DATGGYAV, the antigen binding call is listed as “binds”.
To DAGGAAGV belongs “no binding”; to VATGGYAV, “no binding”; to VTGTGAVV, “no binding”.
To VEGTNDVV belongs “no binding”; to YKRGGAAA, “binds”; to YTRAGAAA, “no binding”.
Then YKRGSAAA, with “binds”; and VKRGSAAV, with “binds”; and FKRKAAAA, with “no binding”.
In the case of VKGRAAVA, the antigen binding call is “no binding”.
Then DKEGGAAA, with “no binding”; and VTTKSAAV, with “no binding”; and VKRGSAAA, with “binds”.
To AKRGSAAV belongs “no binding”.
Consider YARADAAA, for which the antigen binding call is recorded as “no binding”.
In the case of DAGTGDGV, the antigen binding call is given as “no binding”.
On to DEGRGDGV, for which the antigen binding call is “no binding”.
To VTGESAAV belongs “no binding”.
In the case of DEARSDGA, the antigen binding call was “no binding”.
To FRTRGSSD belongs “binds”.
To YRRRGASD belongs “binds”; to YRRRGYSD, “no binding”; to YRRRGSSD, “binds”.
To FRREGSSD belongs “no binding”; to FRRRGSSD, “binds”; to YAGTGDLV, “no binding”.
For DETRSAGA, the antigen binding call is recorded as “no binding”.
For the variant YRTRSSGA, the antigen binding call was “binds”.
Then YRTRSAGA, with “binds”; and VRTRSFGA, with “no binding”.
To SGRGNDAV belongs “no binding”; to YRRGGYAV, “binds”; to YRTRGYAV, “no binding”.
Then YRRGAAAV, with “binds”; and ARRGAYGV, with “no binding”; and YTRGADGV, with “no binding”.
As for DARGGAAV, the antigen binding call was “no binding”.
To YRRGGAAV belongs “binds”; to YRKGGAAV, “binds”.
To YARAGYAV belongs “no binding”.
To AEGTSAVF belongs “no binding”; to DAGGGDGA, “no binding”.
On to AARADFGV, for which the antigen binding call is “no binding”.
Then ATTKSDGA, with “no binding”.
To VATRGFWD belongs “no binding”.
In the case of VRTRGSWD, the antigen binding call is “binds”.
To YRTRSSWD belongs “binds”; to YRTRGSWD, “binds”; to DATRSSWD, “no binding”.
To DRGKNDGD belongs “no binding”; to DKEGGDGA, “no binding”; to YRRRSAGA, “binds”.
To YRRRSAVA belongs “binds”; to DREGDAVA, “no binding”; to DREEGAGA, “no binding”.
For the variant VTGGDDGA, the antigen binding call is “no binding”.
To VEGADAVA chain 1 G106S belongs “no binding”; to AGGGNSGV, “no binding”.
To SKGRSSWS belongs “no binding”.
To VKGKSSWS belongs “no binding”; to YKGRGSWS, “binds”; to VKGRGSWS, “binds”.
With VKGRASWS, the antigen binding call was “no binding”.
To VKGGAAVY belongs “no binding”; to YKGTDAWY, “no binding”; to YKGGSAGY, “binds”.
Consider YEGGGDVY, for which the antigen binding call is listed as “no binding”.
Then YKGGSAWY, with “binds”; and YKGEDDVY, with “no binding”; and YKGGSDVY, with “binds”.
Then VKGTDAWY, with “no binding”.
Consider DEKEGDAA, for which the antigen binding call is reported as “no binding”.
To YAGGAYLY belongs “no binding”; to YRGGAAWY, “binds”.
Then YRGGAAWD, with “binds”; and YEGGADVD, with “no binding”; and YTGTSDLD, with “no binding”.
Then YRRRGSVD, with “binds”; and YRRRGFGD, with “no binding”.
Consider YRARGDLD, for which the antigen binding call is recorded as “binds”.
To YRRRGSLD belongs “binds”.
On to YRRRGFVD, for which the antigen binding call is “binds”.
To DGARNSGV belongs “no binding”; to FAGRAAWA, “no binding”; to SETTDDVA, “no binding”.
For AGGGNDVY, the antigen binding call is on record as “no binding”.
Then YARRGSLD, with “binds”; and YRRRSSVD, with “binds”.
To YARADSLD belongs “no binding”.
Then YRRRGAVD, with “binds”; and YRRRGYVD, with “no binding”; and DARRGSGD, with “no binding”.
As for YRRRGDVD, the antigen binding call is on record as “binds”.
Then YTERGDVD, with “no binding”.
Then SEGTGDWV, with “no binding”.
To VEEEGDSA belongs “no binding”; to VETEGDVA, “no binding”.
On to YRRRGDLD, for which the antigen binding call is on record as “binds”.
Then YRREGSLD, with “binds”; and YRRRGSWD, with “binds”.
Then AEARSDGA, with “no binding”; and AEGRGAVY, with “no binding”; and SEGRGDVY, with “no binding”.
To SEGRGAWY belongs “binds”; to SRGRGAWY, “binds”.
Turning to VETGNDGV, the antigen binding call is given as “no binding”.
For ATRGADAV, the antigen binding call is “no binding”.
Then YAGRGVVD, with “no binding”.
Turning to YRGRGFVD, the antigen binding call is “binds”.
As to YREGDFVD, the antigen binding call is listed as “no binding”.
Then YAGTGVVD, with “no binding”; and YRGGGVVD, with “binds”; and YRGRGVVD, with “binds”.
Consider YRGRDFVD, for which the antigen binding call is listed as “no binding”.
On to VTGGDSWF, for which the antigen binding call was “no binding”.
Then AGTRSFGY, with “no binding”.
As for FRATSAVD, the antigen binding call is listed as “no binding”.
Then FTEEGAVD, with “no binding”; and FRAGGAVD, with “binds”.
Then FRAGGSVD, with “binds”.
Turning to VKARGSGA, the antigen binding call was “binds”.
To DKAGGDGS belongs “no binding”; to SKTKSSAS, “no binding”; to VKKTGSGA, “no binding”.
To YKARGSGS belongs “binds”; to VTTKSSVA, “no binding”.
Regarding YKAGGSAS, the antigen binding call is given as “binds”.
Then VKARGSVA, with “binds”; and VKAGDSGA, with “no binding”.
To VKEGGDVA belongs “no binding”.
VAGGDDGF: the antigen binding call is given as “no binding”.
Then SKTKSDGV, with “no binding”.
Then YEARNAGA, with “no binding”.
To YKARGAGA belongs “binds”.
For the variant VKEGGSSA, the antigen binding call is listed as “no binding”.
Then VKARGSLA, with “binds”; and VKERGAVA, with “no binding”.
Then YTERAAWA, with “no binding”.
Then YMAEGSGA, with “no binding”; and YKARGSGA, with “binds”; and YKARGAWA, with “binds”.
As to SAAGSVWY, the antigen binding call was “no binding”.
Then VKEGGDGA, with “no binding”; and DEAGDAVV, with “no binding”; and SAGRGFGF, with “no binding”.
To SRGRGAWF belongs “binds”; to SRGRGAGF, “binds”; to YKRKSASD, “binds”.
Then AKTGDSSD, with “no binding”.
As to YKRGSSSD, the antigen binding call is given as “binds”.
For the variant YKAGGYSD, the antigen binding call was “no binding”.
For the variant VKRGSSSD, the antigen binding call was “binds”.
Then AKAADSSD, with “no binding”; and AKGKASSD, with “no binding”; and YKAGDSSD, with “binds”.
Then YARADSSD, with “no binding”; and VAEKGDVF, with “no binding”; and VTGEDDWV, with “no binding”.
To DREGDDAV belongs “no binding”; to SEARSDSF, “no binding”.
Take AKAGGASD: the antigen binding call is “no binding”.
Then YKRRDASD, with “no binding”; and YKRGSASD, with “binds”; and DTTGSDAV, with “no binding”.
With VAGTDDWV, the antigen binding call is listed as “no binding”.
With YRRGGFVV, the antigen binding call was “binds”.
Then YRAGGFVV, with “binds”; and YRRRGFVV, with “binds”; and YRATDFVV, with “no binding”.
As to YTATGFAV, the antigen binding call was “no binding”.
Then YRRRGFAV, with “binds”.
With ATAGSASD, the antigen binding call was “no binding”.
To DRGGDDWV belongs “no binding”; to STGTSDLY, “no binding”; to AATTDSGD, “no binding”.
Then SAREGDAV, with “no binding”.
Then YTRGADLA, with “no binding”; and YTRGADGS, with “no binding”; and YTRGASSS, with “binds”.
As to YRRGASSS, the antigen binding call was “binds”.
To AETKGSLA belongs “no binding”; to SAAGGAAV chain 1 L45S, “no binding”; to DAEEDAGY, “no binding”.
Then VKKEDAGD, with “no binding”; and FRRGDALD, with “binds”.
Then FGRGTSGD, with “no binding”; and FAARSYGD, with “no binding”; and FRRGDAGD, with “binds”.
On to FGRRTYGD, for which the antigen binding call is listed as “binds”.
To FKTKSAGD belongs “no binding”; to FTGEAAGD, “no binding”; to FKRGDAGD, “binds”.
To STAEDDWV belongs “no binding”; to VTAGDDAV, “no binding”; to AARADDVA, “no binding”.
To YRTRGAVD belongs “binds”; to VTTRGAVA, “no binding”; to VRTRGAVD, “binds”.
Consider YKTRGAGD chain 1 Q43R, for which the antigen binding call is reported as “binds”.
Then YRTRGASD, with “binds”; and VTTGGAVD, with “no binding”; and DTTKGDGS, with “no binding”.
Then VEKGGDGV, with “no binding”.
